Laboratory results: PubChem BioAssay (NCI)
About 79,000 compounds went through this panel and 15% of them were active in at least one assay; those are over-represented in the sample as a whole. Active and inactive are the calls of the source. Rule as the data show it: active = growth inhibition above about 70%; inactive = the rest.

Test: NCI Yeast Anticancer Drug Screen. Data for the cln2 rad14 strain (AID 165);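 also: 0% = growth equal to vehicle treated cultures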
Conditions: S. cerevisiae cln2 rad14 strain, at 50.0 µM, hits give high values
Method in brief: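 Relative to vehicle controls, growth inhibition of compound-treated cln2 rad14 yeast was recorded.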
In the case of `S=C(Nc1cc(Cl)cc(Cl)c1)SCc1ccccc1`, the growth inhibition is reported as 98.7% (active).
With `CCCOc1cc(C(=O)OCCN(CC)CC)cc(OCCC)c1OCCC` the growth inhibition was 15.1% (inactive).
In the case of `C=C1C(=O)[C@@]23CC[C@H]4[C@@](C)(CCC[C@@]4(C)C(=O)OC)[C@@H]2CC[C@]1(O)C3`, the growth inhibition is reported as 92.2% (active).
With `CCCSc1ncnc2nc(C)[nH]c12` the growth inhibition was 39.6% (inactive).
In the case of `O=C1C=CC(=O)N1CCCCCCN1C(=O)C=CC1=O`, the growth inhibition is reported as 99.5% (active).
For `CCOC(=O)c1[nH]c2c([N+](=O)[O-])cccc2c1[N+](=O)[O-]`, the growth inhibition was 98.6% (active).
For `CSC(=S)/C(=C/Nc1ncccn1)c1ccccc1`, the growth inhibition was 95% (active).
In the case of `N#CNc1nc(N)c(-c2ccc(Cl)cc2)c(C(=O)Nc2ccc(Cl)c(Cl)c2)n1`, the growth inhibition is reported as -6.6% (inactive).
In the case of `COc1ccc2c(c1)c(=O)c1c(NCCN(C)C)ccc3nnn2c31`, the growth inhibition is reported as 18.9% (inactive).
For `CCC[CH2][Sn]([S][Sn]([CH2]CCC)([c]1ccccc1)[c]1ccccc1)([c]1ccccc1)[c]1ccccc1`, the growth inhibition was 98% (active).
In the case of `CCC1=CCC2C(=O)c3cc4ccccc4cc3C(=O)C2C1` (stereo not drawn), the growth inhibition is reported as 37.5% (inactive).
In the case of `Cc1ccccc1NC(=O)C1C(=O)N(c2ccccc2C)C(=O)/C1=N/O` (stereo not drawn), the growth inhibition is reported as -26.6% (inactive).
For `CCCCc1[nH]ccc2c(C)c3nc4ccccc4c3cc12`, the growth inhibition was 92.1% (active).
For `O=C(O)C(Br)C(Br)C(=O)Nc1ccc(Cl)c(Cl)c1` (stereo not drawn), the growth inhibition was 84.7% (active).
For `Cc1cc(C)c2c(c1)sc1nncn12`, the growth inhibition was 97.6% (active).
In the case of `CC(=O)C(C=O)C(C)=O.CC(=O)CC(C)=O.CC(=O)CC(C)=O.[Ru]`, the growth inhibition is reported as 36% (inactive).
For `COc1ccc(NC(=O)CCC(=O)C(C)C(=O)c2ccccc2)cc1` (stereo not drawn), the growth inhibition was 49.2% (inactive).
For `CCCCCCCCCCCCCC(=O)CC(=O)c1c(O)cccc1O`, the growth inhibition was -64.6% (inactive).
In the case of `Cc1ccc(NC(=S)SCc2ccco2)cc1Cl`, the growth inhibition is reported as 99.5% (active).
In the case of `Cc1nc(N)nn1C`, the growth inhibition is reported as 6.7% (inactive).
With `Cc1cccc(O)c(=O)c1` the growth inhibition was 99.5% (active).
In the case of `O=C1C=CC(=O)N1c1ccc(-c2nc3ccccc3o2)cc1`, the growth inhibition is reported as 88% (active).
With `NC1=NC(c2ccccc2)CC(c2cc(Cl)cc(Br)c2O)=N1` (stereo not drawn) the growth inhibition was 16.2% (inactive).
With `CCCCCCCCCCCc1ccn[nH]1` the growth inhibition was 98.3% (active).
With `CC(=O)Oc1c(-c2ccccc2)cc([N+](=O)[O-])cc1[N+](=O)[O-]` the growth inhibition was 74.4% (active).
With `COc1cccc2c1C1c3ccccc3Sc3cccc(c31)O2` (stereo not drawn) the growth inhibition was 40.2% (inactive).
For `O=C1CC(O)C=C1Nc1ccc(Cl)cc1` (stereo not drawn), the growth inhibition was 98.5% (active).
With `C=CCNC(=S)N/N=C(/c1ccccn1)C(C)C` the growth inhibition was 91.3% (active).
In the case of `CCCCCCCCCCCCCCCC[N+](C)(C)c1ccccc1`, the growth inhibition is reported as 86.2% (active).
For `O=C(NC(OCc1ccccc1)(C(F)(F)F)C(F)(F)F)OCc1ccccc1`, the growth inhibition was 94.8% (active).
In the case of `Cc1cc2oc3c(ccc(=O)n3C)c(=O)c2c(C)c1Cl`, the growth inhibition is reported as 25.9% (inactive).
With `COc1cc2c(cc1OC)C(=O)C(C)(c1ccccc1)NC2` (stereo not drawn) the growth inhibition was 99.5% (active).
In the case of `CCC(C)NCCNc1cc(OC)cc2cccnc12` (stereo not drawn), the growth inhibition is reported as -26.6% (inactive).
With `CN(C)CCCN=c1c2ccccc2n(O)c2ccccc12` the growth inhibition was 24.7% (inactive).
With `N#CCc1ccccc1-c1cccc2ccccc12` the growth inhibition was 41.2% (inactive).
In the case of `CN=C1NS(=O)(=O)c2ccccc21`, the growth inhibition is reported as 19.1% (inactive).
In the case of `COc1cc(CSc2ccc(O)cc2)cc(OC)c1OC`, the growth inhibition is reported as 50% (inactive).
In the case of `CN(C)CCCNc1c2ccccc2nc2cccc([N+](=O)[O-])c12`, the growth inhibition is reported as 89.2% (active).
With `CCCCCCCCCCCCCCCc1ncc(C)[nH]1` the growth inhibition was 97.4% (active).

Test: NCI Yeast Anticancer Drug Screen. Data for the bub3 strain (AID 167)
Conditions: S. cerevisiae bub3 mutant strain, at 5.0 µM (retest, dose inferred, filed as 0.5), hits give high values
Method in brief: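 Inhibition values come from growth of compound-treated mutant yeast normalised to vehicle-treated controls.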
In the case of `S=C(Nc1cc(Cl)cc(Cl)c1)SCc1ccccc1`, the growth inhibition is reported as 4% (inactive).
In the case of `CCCOc1cc(C(=O)OCCN(CC)CC)cc(OCCC)c1OCCC`, the growth inhibition is reported as -21% (inactive).
In the case of `C=C1C(=O)[C@@]23CC[C@H]4[C@@](C)(CCC[C@@]4(C)C(=O)OC)[C@@H]2CC[C@]1(O)C3`, the growth inhibition is reported as 94% (active).
For `CCCSc1ncnc2nc(C)[nH]c12`, the growth inhibition was -1% (inactive).
For `O=C1C=CC(=O)N1CCCCCCN1C(=O)C=CC1=O`, the growth inhibition was 20% (inactive).
In the case of `CCOC(=O)c1[nH]c2c([N+](=O)[O-])cccc2c1[N+](=O)[O-]`, the growth inhibition is reported as 0% (inactive).
In the case of `CSC(=S)/C(=C/Nc1ncccn1)c1ccccc1`, the growth inhibition is reported as -3% (inactive).
In the case of `N#CNc1nc(N)c(-c2ccc(Cl)cc2)c(C(=O)Nc2ccc(Cl)c(Cl)c2)n1`, the growth inhibition is reported as -2% (inactive).
In the case of `COc1ccc2c(c1)c(=O)c1c(NCCN(C)C)ccc3nnn2c31`, the growth inhibition is reported as -4% (inactive).
In the case of `CCC[CH2][Sn]([S][Sn]([CH2]CCC)([c]1ccccc1)[c]1ccccc1)([c]1ccccc1)[c]1ccccc1`, the growth inhibition is reported as 98% (active).
For `CCC1=CCC2C(=O)c3cc4ccccc4cc3C(=O)C2C1` (stereo not drawn), the growth inhibition was 10% (inactive).
In the case of `Cc1ccccc1NC(=O)C1C(=O)N(c2ccccc2C)C(=O)/C1=N/O` (stereo not drawn), the growth inhibition is reported as 0% (inactive).
For `CCCCc1[nH]ccc2c(C)c3nc4ccccc4c3cc12`, the growth inhibition was 0% (inactive).
For `O=C(O)C(Br)C(Br)C(=O)Nc1ccc(Cl)c(Cl)c1` (stereo not drawn), the growth inhibition was 96% (active).
In the case of `Cc1cc(C)c2c(c1)sc1nncn12`, the growth inhibition is reported as 70% (active).
For `CC(=O)C(C=O)C(C)=O.CC(=O)CC(C)=O.CC(=O)CC(C)=O.[Ru]`, the growth inhibition was -7% (inactive).
For `COc1ccc(NC(=O)CCC(=O)C(C)C(=O)c2ccccc2)cc1` (stereo not drawn), the growth inhibition was 0% (inactive).
For `CCCCCCCCCCCCCC(=O)CC(=O)c1c(O)cccc1O`, the growth inhibition was -11% (inactive).
For `Cc1ccc(NC(=S)SCc2ccco2)cc1Cl`, the growth inhibition was -3% (inactive).
With `Cc1nc(N)nn1C` the growth inhibition was 0% (inactive).
In the case of `Cc1cccc(O)c(=O)c1`, the growth inhibition is reported as 9% (inactive).
In the case of `O=C1C=CC(=O)N1c1ccc(-c2nc3ccccc3o2)cc1`, the growth inhibition is reported as 100% (active).
For `NC1=NC(c2ccccc2)CC(c2cc(Cl)cc(Br)c2O)=N1` (stereo not drawn), the growth inhibition was -1% (inactive).
With `CCCCCCCCCCCc1ccn[nH]1` the growth inhibition was 14% (inactive).
For `CC(=O)Oc1c(-c2ccccc2)cc([N+](=O)[O-])cc1[N+](=O)[O-]`, the growth inhibition was 24% (inactive).
In the case of `COc1cccc2c1C1c3ccccc3Sc3cccc(c31)O2` (stereo not drawn), the growth inhibition is reported as -1% (inactive).
With `O=C1CC(O)C=C1Nc1ccc(Cl)cc1` (stereo not drawn) the growth inhibition was -9% (inactive).
For `C=CCNC(=S)N/N=C(/c1ccccn1)C(C)C`, the growth inhibition was -2% (inactive).
With `CCCCCCCCCCCCCCCC[N+](C)(C)c1ccccc1` the growth inhibition was 99% (active).
In the case of `O=C(NC(OCc1ccccc1)(C(F)(F)F)C(F)(F)F)OCc1ccccc1`, the growth inhibition is reported as 13% (inactive).
In the case of `Cc1cc2oc3c(ccc(=O)n3C)c(=O)c2c(C)c1Cl`, the growth inhibition is reported as 18% (inactive).
For `COc1cc2c(cc1OC)C(=O)C(C)(c1ccccc1)NC2` (stereo not drawn), the growth inhibition was 2% (inactive).
With `CCC(C)NCCNc1cc(OC)cc2cccnc12` (stereo not drawn) the growth inhibition was -1% (inactive).
In the case of `CN(C)CCCN=c1c2ccccc2n(O)c2ccccc12`, the growth inhibition is reported as -4% (inactive).
For `N#CCc1ccccc1-c1cccc2ccccc12`, the growth inhibition was 3% (inactive).
For `CN=C1NS(=O)(=O)c2ccccc21`, the growth inhibition was 11% (inactive).
For `COc1cc(CSc2ccc(O)cc2)cc(OC)c1OC`, the growth inhibition was -13% (inactive).
In the case of `CN(C)CCCNc1c2ccccc2nc2cccc([N+](=O)[O-])c12`, the growth inhibition is reported as 76% (active).
With `CCCCCCCCCCCCCCCc1ncc(C)[nH]1` the growth inhibition was 75% (active).
